Results filed as inconclusive are left out. The source made the active and inactive calls. The call rests on the fitted dose curve; in most records, active means well fitted inhibition curve with a large enough effect; inconclusive means small, poorly fitted or top-dose-only effect, or effect the other way; inactive means no such curve, though single readings can be large or run the other way.

This is an account of results in PubChem BioAssay (NCATS).

This assay can be described thus: High Content Imaging Cell-Based qHTS for Inhibitors of the mTORC1 Signaling Pathway in MEF Cells (AID 2667).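 Further: Tsc2-/- p53-/- MEFs stably re-expressing wild-type Tsc2 exposed 24 h.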 As to conditions: series mostly up to 38.3 µM. The text has this: NIH Molecular Libraries Probe Production Centers Network [MLPCN]
NIH Chemical Genomics Center [NCGC]
Assay Submitter (PI): Blenis, John; Hoffman, Greg; Harvard University
NCGC Assay Overview: The mammalian target of rapamycin (mTOR) is an intracellular serine/threonine kinase Aberrant regulation of mTOR signaling plays a causative role in a number of human diseases, including cancer, benign tumors such as lymphangioleiomyomatosis (LAM) and Tuberous Sclerosis Complex (TSC), and metabolic diseases such as diabetes and obesity. This project aims to identify inhibitors of ribosomal protein S6 (rpS6) phosphorylation. The phosphorylation of rpS6 is a key event downstream of mTOR activation. The assay uses a phospho-specific antibody of phospho-rpS6 to detect inhibitors of mTOR activation. Mutations in the Tsc1 and Tsc2 genes are the underlying genetic lesions responsible for TSC, causing constitutive activation of the mTORC1 pathway and leading to profound effects on cell metabolism. Aberrant metabolism in cancer has recently received significant attention as a target to develop therapeutic agents in the treatment of cancer.1 As Tsc2-/- cells have lost the ability to respond to energy and growth factor deprivation, these cells are unable to properly down regulate cellular biosynthetic processes in response to metabolic stress, and are thus extremely sensitive to glucose deprivation-induced death.2 A central goal of this project is to explore the unique cell survival and metabolic properties of cells with Tsc1 or Tsc2 by screening for compounds that selectively target the Tsc2-/- MEFs by screening both Tsc2-/- and WT MEF cell lines. We hope to better understand these aspects of TSC physiology in order to exploit them for therapeutic benefit.
NCGC IN Cell Assay Protocol:
For quantitative high throughput analysis of mTORC1 signaling, we developed a cell-based assay for immuno-fluorescence based detection of rpS6 phosphorylation on the Acumen Explorer that will be used a platform for the primary small molecule screen. Mouse embryonic fibroblasts (MEFs) are cultured in 1536-well plates using DMEM + 10% FBS. Twenty-four hrs after plating, test compounds (solubilized in DMSO) are delivered and incubated with the cells for 24 hrs at 37 degree Celsius. Following the incubation, media with compound is aspirated and the cells are fixed in 4% paraformaldehyde (PFA) containing PBS + 0.2% TX-100. Next, PFA is aspirated, cells are washed two times with PBS plus 0.2% TX-100 and the cells are blocked for 1 hr at room temperature (blocking buffer: LiCOR Blocking Buffer plus 0.2% TX-100). This is followed by aspiration and staining with Alexa-488 conjugated-phospho-rpS6 Ser235/236 antibody for 2 hours at room temperature (Cell Signaling Technology # 4803, 1:50 dilution in blocking buffer). Cells are washed two times with PBS plus 0.2% TX-100, and stained with 10 uM propidium iodide (PI) for 20-25 minutes for cell number measurement (1:500 dilution of Hoescht staining is also added for IN Cell imaging). Active wells which are selected (based on Acumen results) are imaged on the IN Cell 1000 (GE Healthcare) using the D360/40X and HQ480/40X excitation filters for the Hoechst and Alexa-488 cytoplasmic stains, respectively. The fluorescence emission filters used were HQ460/40M and HQ535/50M for the Hoechst and Alexa-488 cytoplasmic stains, respectively. The normalized phospho-S6 staining is calculated as the ratio of […] for the single concentration rapamycin control ([…] nM) and DMSO columns. […] Inhibition of the pathway is defined based on the normalized phospho-S6 intensity in rapamycin treated cells. Each treatment is reported as the % positive cells in the well, where thresholds are defined by selecting wells with the highest and lowest signal and differentiating between the % non-active and % active populations. […]
Take `O=C(NCCN1CCOCC1)c1ccc(Cl)cc1`: the outcome was inactive.
Then `CCN1CCC[C@H]1CNC(=O)c1cc(S(N)(=O)=O)ccc1OC`, with “inactive”; and `Clc1ccc(Cn2c(CN3CCCC3)nc3ccccc32)cc1`, with “inactive”.
In the case of `CC(=O)CCCCn1c(=O)c2c(ncn2C)n(C)c1=O`, the outcome was inactive.
Then `NC(N)=Nc1nc(CSCC/C(N)=N/S(N)(=O)=O)cs1`, with “inactive”.
The same measure for `CCN(CC)CCNC(=O)c1ccc(N)cc1`: “inactive”; for `COc1cccc(-c2cc(=O)c3ccccc3o2)c1N`: “inactive”.
On to `C[N+](C)(C)CC(=O)O`, for which the compound was classed as inactive.
Consider `CC(=O)c1ccc(S(=O)(=O)NC(=O)NC2CCCCC2)cc1`, for which the result was inactive.
With `CC1(C)CCC2=C(O1)c1ccccc1C(=O)C2=O`, the outcome was inactive.
`CC(=O)O[C@]1(C(C)=O)CC[C@H]2[C@@H]3C=C(Cl)C4=CC(=O)[C@@H]5C[C@@H]5[C@]4(C)[C@H]3CC[C@@]21C`: the result was inactive.
Regarding `CCCCC1C(=O)N(c2ccccc2)N(c2ccccc2)C1=O`, the compound was classed as inactive.
Then `CCN(CC)CCOC(=O)c1ccc(N)cc1`, with “inactive”; and `NCCS`, with “inactive”.
As to `O=C1NCC2(CCN(CCc3ccccc3)CC2)O1`, the outcome was inactive.
`C[N+](C)(C)CCCCCC[N+](C)(C)C`: the compound was classed as inactive.
Then `O=C(O)CCc1nc(-c2ccccc2)c(-c2ccccc2)o1`, with “inactive”.
Regarding `COc1ccccc1N1CCN(CCCNc2cc(=O)n(C)c(=O)n2C)CC1`, the result was inactive.
Consider `O=C1NC(=O)C(c2ccccc2)(c2ccccc2)N1`, for which the call was inactive.
The same measure for `CC(=O)N[C@@H](CS)C(=O)O`: “inactive”; for `CCn1cc(C(=O)O)c(=O)c2ccc(C)nc21`: “inactive”.
The same measure for `O=c1cc(-c2ccc(O)cc2)oc2cc(O)cc(O)c12`: “inactive”; for `COc1ccc(Cc2nccc3cc(OC)c(OC)cc23)cc1OC`: “inactive”.
As for `CCN(CC)C(=O)c1ccc(O)c(OC)c1`, the compound was classed as inactive.
Turning to `CN(C)CCC(c1ccccc1)c1ccccn1` (configuration not stated), the outcome was inactive.
As for `CC(C)NCC(O)COc1cccc2[nH]ccc12` (configuration not stated), the outcome was inactive.
For `CC(C)OC(=O)C(C)(C)Oc1ccc(C(=O)c2ccc(Cl)cc2)cc1`, the compound was called inactive.
As for `O=c1c(-c2ccc(O)cc2)coc2cc(O)ccc12`, the result was inactive.
With `Cc1cccc(C)c1OCC(C)N` (configuration not stated), the compound was called inactive.
Consider `CCCNC(=O)NS(=O)(=O)c1ccc(Cl)cc1`, for which the compound was called inactive.
In the case of `COC(=O)[C@@H]1[C@H]2C[C@H]3c4[nH]c5ccccc5c4CCN3C[C@@H]2CC[C@@H]1O`, the call was inactive.
Regarding `CCCCCN(C)CCC(O)(P(=O)(O)O)P(=O)(O)O`, the result was inactive.
